Most compounds without a hit are left out; they make up all but 14% or so of the library.
Sm TGR inh = S. mansoni TGR enzyme inhibition; Potency, µM (top dose mostly 114 µM), most hits filed as inhibitors; 360,000 compounds, 3% hits; purified TGR, DTNB reduction, TNB absorbance 405 nm; also: nearly all actives have a fitted effect of over 60% in size
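Kinetic colorimetric format: TGR-catalysed, NADPH-driven DTNB reduction monitored via TNB absorbance. Enzyme dispensed at 20 nM; compound exposure 15 min at room temperature before reaction start.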
HCMV inh = human cytomegalovirus inhibition; HFF cells, HCMV-luciferase reporter, 72 h; hits give low values; activity change, negative = inhibition, % at 57.5 µM; 410,000 compounds, 4.5% hits; AID 1259415; in the data active = activity change below about -60%; inconclusive = no clear call, values can overlap the other calls; inactive = above about -39%
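HFF cells seeded 16 h at 37C, treated with compounds, infected with luciferase-reporter HCMV at MOI 1 PFU/cell; luciferase read at 72 h post infection, normalized to buffer-only and Salinomycin controls.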
Pf growth 96h = P. falciparum growth inhibition at 96 hour, primary screen for plastid delayed-death inhibitors; AID 504834; Potency, µM (doses to about 28.7 µM), usual class: inhibitors; 320,000 compounds, 6.9% hits; P. falciparum luciferase reporter growth, 96 h
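Readout is luminescence from an integrated firefly luciferase in P. falciparum. Red cells, 2% hematocrit and 0.05% parasitemia final, were cultured with compound through two parasite generations (96 hours) at 37 C, 5% CO2.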
FBPA Giardia inh = inhibitors of Giardia lamblia fructose-1,6-bisphosphate aldolase; A8B2U2; purified Giardia FBPA; Potency, µM (highest dose often 59.6 µM), hits mostly inhibitors; 290,000 compounds, 0.71% hits; AID 2451; also: nearly all actives have a fitted effect of over 55% in size
Target sequence (A8B2U2 whole entry, looked up): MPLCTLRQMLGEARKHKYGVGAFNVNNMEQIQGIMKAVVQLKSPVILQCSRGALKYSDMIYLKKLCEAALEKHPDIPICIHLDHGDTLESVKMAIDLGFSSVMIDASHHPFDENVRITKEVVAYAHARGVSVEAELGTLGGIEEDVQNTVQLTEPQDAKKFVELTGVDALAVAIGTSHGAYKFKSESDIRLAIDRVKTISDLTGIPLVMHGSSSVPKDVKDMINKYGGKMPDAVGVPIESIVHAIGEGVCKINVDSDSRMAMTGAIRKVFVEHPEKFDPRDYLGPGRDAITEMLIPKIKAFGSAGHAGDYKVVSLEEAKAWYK
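Giardia FBPA (40 nM reagent) was preincubated 10 min at RT with compound (up to 57.5 uM final), then substrate plus GAPDH/TPI/NAD/arsenate coupling system with diaphorase/resazurin was added; resorufin fluorescence (525/598 nm) was read after 20 min.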
Pf growth 48h = inhibits P. falciparum growth in the first generation, 48 h; 310,000 compounds, 5.9% hits; P. falciparum luciferase growth in erythrocytes, 48 h; Potency, µM (titrated, usually from 28.7 µM), hits mostly inhibitors; AID 504832
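Read-out is firefly luciferase luminescence from an integrated reporter in P. falciparum, so falling signal marks reduced parasite growth. Infected erythrocytes were at 2% hematocrit and 0.1% parasitemia (final) in Albumax-supplemented RPMI 1640.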
A number is an active result. Unless noted, calls follow the shape of the dose curve; as a rule, active = well fitted curve in the direction sought with a large enough effect; inconclusive = small, poorly fitted or top-dose-only effect, or another doubt; inactive = no such curve, though single readings can be large; an effect the other way counts as inactive or inconclusive.

CN(Cc1ccccc1)C(=O)c1[nH]cnc1C(=O)Nc1cccc(Cl)c1 was read as Sm TGR inh inactive, HCMV inh inactive, Pf growth 96h inconclusive and Pf growth 48h inactive.
For COc1ccc(-c2nnc(SCC(=O)Nc3ccc(C)cc3)n2C)cc1 the results were Sm TGR inh inactive, HCMV inh inactive, Pf growth 96h 5.2µM, FBPA Giardia inh inactive and Pf growth 48h inactive.
For Cc1c(O)ccc(C(=O)CN2CCN(Cc3ccc4c(c3)OCO4)CC2)c1O the results were Sm TGR inh inconclusive, HCMV inh inactive, Pf growth 96h 12µM, FBPA Giardia inh inactive and Pf growth 48h inactive.
For COc1ccc(/C=N/Nc2nccnc2Cl)c(OC)c1 the results were HCMV inh inactive, Pf growth 96h inactive, FBPA Giardia inh inactive and Pf growth 48h inactive.
For CC(C)S(=O)(=O)c1oc(-c2cccs2)nc1S(=O)(=O)c1ccc(F)cc1 the results were Sm TGR inh 0.89µM and HCMV inh -102.
`Cn1c(=O)oc2cc(S(=O)(=O)N3CCCC(C(=O)N4CC=C(c5ccccc5)CC4)C3)ccc21` (stereo not drawn) gave Sm TGR inh inconclusive, Pf growth 96h inactive and FBPA Giardia inh inactive.
`Cc1ccccc1NC(=O)Cc1nc(-c2c[nH]c(C(=O)N3CCCC3)c2)cs1` gave Sm TGR inh inactive, HCMV inh inactive, Pf growth 96h 10µM and Pf growth 48h 9.3µM.
For CCOC(=O)c1c2c3c(cccc3[nH]c1=O)C(=O)c1ccccc1-2 the results were Sm TGR inh inactive, HCMV inh inactive, Pf growth 96h inactive, FBPA Giardia inh inactive and Pf growth 48h inactive.
For O=P(c1ccccc1)(c1ccccc1)c1nc(-c2ccccc2)oc1N1CCOCC1 the results were Sm TGR inh inactive, HCMV inh inactive, Pf growth 96h inconclusive, FBPA Giardia inh inactive and Pf growth 48h inconclusive.
`CCOc1ccc(S(=O)(=O)N(CC(=O)NCc2cccnc2)c2ccc(F)cc2)cc1` gave Sm TGR inh inactive, HCMV inh inactive, Pf growth 96h inactive, FBPA Giardia inh inactive and Pf growth 48h inactive.
Screening CCCCN(C(=O)c1cccc2c(=O)c(C)c(-c3ccccc3)oc12)c1ccccc1 returned Sm TGR inh inactive, HCMV inh -63, Pf growth 96h 4.1µM, FBPA Giardia inh inactive and Pf growth 48h inconclusive.
`O=C(c1sccc1Br)N1CCN(Cc2ccc3c(c2)OCO3)CC1` gave Sm TGR inh inactive, HCMV inh -63, Pf growth 96h inactive, FBPA Giardia inh inactive and Pf growth 48h inactive.
`Cn1nc(C(=O)Nc2cccc(S(=O)(=O)N3CCCC3)c2)c2ccccc2c1=O` gave Sm TGR inh inactive, HCMV inh inactive, Pf growth 96h 9.3µM and Pf growth 48h 8.3µM.
For Cc1ccc(C(=O)N2CCN(Cc3ccc4c(c3)OCO4)CC2)o1 the results were Sm TGR inh inactive, HCMV inh inactive, Pf growth 96h inactive, FBPA Giardia inh inactive and Pf growth 48h inactive.
`COc1ccc(CCNC(=O)CCS(=O)(=O)c2ccc3c(c2)oc(=O)n3C)cc1OC` gave Sm TGR inh inactive, HCMV inh inconclusive, Pf growth 96h 4.1µM and Pf growth 48h inconclusive.
CCCCCCCN[C@H]1CCC[C@@H]1CCCCCCC(=O)O was read as FBPA Giardia inh inactive.
For CCOc1ccc(CN2C(=O)C(=O)c3cccc(C)c32)cc1OC the results were Sm TGR inh inactive and HCMV inh inconclusive.
`Cc1ccc(NC(=O)NNC(=O)CSC2CCc3ccccc32)c(C)c1` (stereo not drawn) gave HCMV inh inactive.
`O=C(O)c1cccc(Nc2ncnc3scc(-c4ccccc4)c23)c1` gave Sm TGR inh inactive and HCMV inh inactive.
Screening O=C1C2C3C=CC(C4CC34)C2C(=O)N1/N=C/c1cccs1 (stereo not drawn) returned Sm TGR inh inactive, HCMV inh inconclusive, Pf growth 96h inactive, FBPA Giardia inh inactive and Pf growth 48h inactive.
NS(=O)(=O)c1ccc(N/N=C/c2ccncc2)cc1 was read as Sm TGR inh inactive, HCMV inh inactive, Pf growth 96h inconclusive, FBPA Giardia inh inactive and Pf growth 48h 6.57µM.
Screening Cn1c(=O)c2sccc2n(Cc2cccc(Br)c2)c1=O returned Sm TGR inh inactive, HCMV inh inactive, Pf growth 96h inconclusive, FBPA Giardia inh inactive and Pf growth 48h inactive.
Screening COc1ccccc1-c1nnc(NC(=O)C(C)C)s1 returned Sm TGR inh inactive, HCMV inh inactive, Pf growth 96h inactive, FBPA Giardia inh inactive and Pf growth 48h inactive.
CC1CCN(S(=O)(=O)c2ccc3nc(Nc4ccc(C#N)cc4)ccc3c2)CC1 was read as Sm TGR inh inactive and HCMV inh inconclusive.
CCOc1ccc(NC(=O)C2CC(=O)NC(=Nc3ccc(Cl)c(Cl)c3)S2)cc1 (stereo not drawn) was read as Sm TGR inh inactive and HCMV inh inactive.
`COc1ccc(-c2[nH]ncc2CN2CCN(c3ccc(F)cc3)CC2)cc1` gave Sm TGR inh inactive, HCMV inh inactive, Pf growth 96h inconclusive, FBPA Giardia inh inactive and Pf growth 48h inactive.
For CC(Nc1ccccc1N1CCCCC1)C(=O)N1CCc2ccccc21 (stereo not drawn) the results were Sm TGR inh inactive, HCMV inh -70, Pf growth 96h inconclusive, FBPA Giardia inh inactive and Pf growth 48h inconclusive.
Screening CC(C)n1c2ccccc2c2cc([N+](=O)[O-])ccc21 returned Sm TGR inh inactive, HCMV inh inconclusive, Pf growth 96h 4.65µM, FBPA Giardia inh inactive and Pf growth 48h inconclusive.
O=C(N/N=C/c1ccc(O)cc1O)c1ccc(CN2C(=O)c3cccc4cccc2c34)cc1 was read as HCMV inh -101, Pf growth 96h inconclusive, FBPA Giardia inh inactive and Pf growth 48h inconclusive.
Cc1cccc(OCC(=O)Nc2ccc3c(c2)nc(CCN2CCCCC2)n3C)c1 was read as Sm TGR inh inactive, HCMV inh -86.2, Pf growth 96h inconclusive, FBPA Giardia inh inactive and Pf growth 48h inconclusive.
Screening CCOC(=O)C1=C(COC(=O)c2cc([N+](=O)[O-])ccc2Cl)NC(=O)NC1C (stereo not drawn) returned HCMV inh inactive.
CCOC(=O)C1CCCCN1S(=O)(=O)c1ccc2c(c1)CC(C)N2C(=O)C1CCC1 (stereo not drawn) was read as Sm TGR inh inactive, HCMV inh inactive, Pf growth 96h inactive, FBPA Giardia inh inactive and Pf growth 48h inconclusive.
Screening COC(=O)[C@]1(C)CCC[C@@]2(C)C3CC[C@@]4(C)C[C@]3(CCC21)CC(=O)N4 (stereo partly drawn) returned Sm TGR inh inactive, HCMV inh inactive, Pf growth 96h inconclusive and Pf growth 48h inactive.
Cc1cccc(NC(=S)NC(=O)c2oc3ccccc3c2C)n1 was read as Sm TGR inh inactive, HCMV inh inactive, Pf growth 96h inactive, FBPA Giardia inh inactive and Pf growth 48h inactive.
Screening COc1cc(C2C(C#N)=C(N)Oc3c2ccc2ccccc32)ccc1OCC(=O)Nc1ccc(C)cc1 (stereo not drawn) returned Sm TGR inh inactive, HCMV inh inactive, Pf growth 96h inactive, FBPA Giardia inh inconclusive and Pf growth 48h 10.4µM.
O=C(O)[C@@H]1CSCN1 was read as Pf growth 96h inactive and Pf growth 48h inactive.
Screening CCOc1ccc(CCNC(=O)c2cc(=O)[nH]c3ccc(S(=O)(=O)N4CCCCC4)cc23)cc1OCC returned Sm TGR inh inactive and HCMV inh inactive.

Screens deposited in PubChem BioAssay by National Center for Advancing Translational Sciences (NCATS).
